# In article PMC4552634, “A New Set of Chemical Starting Points with Plasmodium falciparum Transmission-Blocking Potential for Antimalarial Drug Discovery” (PLoS ONE, 2015):
# Read-outs that look alike come from different tables or passages of the source. The whole screen tested about 13,000 compounds, of which about 3,200 (25%) showed an effect of 50% or more. This is one part of the list.
# Test system: P. falciparum stage V gametocytes
# Design: BacTiter-Glo ATP luminescence viability of purified stage V gametocytes in 384-well plates, per cent inhibition versus DMSO
# Conditions: 48 h, 5 µM, inhibitor
SMILES,% Inhibition [%],% Inhibition (% Inhibition) [%]
CC(C)COc1ccc(Cl)cc1Cc1ccc(-c2nc3ccc(N4CCN(C)CC4)cc3[nH]2)o1 [TCMDC-136709],31.86,–
NCCCCc1c(-c2ccc(Cl)c(Cl)c2)[nH]c2ccc(Cl)cc12 [TCMDC-125841],97.12,–
COc1ccc2nccc([C@@H](O)CN3CCC(NCCNc4ccccn4)CC3)c2c1 [TCMDC-140562],28.84,–
CCn1ccc2c(N3CCCCS3(=O)=O)cc(C(=O)N[C@@H](Cc3ccccc3)[C@H](O)CNC(C)(C)CCCC(C)C)cc21 [TCMDC-135311],61.66,–
O=C1NC(=O)C(c2ccc(Cl)cc2)=C1Nc1cccc(S(=O)(=O)C(F)(F)F)c1 [TCMDC-139487],41.44,–
O=C(NC1CCC(CN2CCC(c3c[nH]c4ccccc34)CC2)CC1)c1csc(-c2ccc(C(F)(F)F)cc2Cl)n1 (stereo not drawn) [TCMDC-140352],52.36,–
O=C(Nc1nc2cc(S(=O)(=O)NCc3ccc(Cl)c(Cl)c3)ccc2n1CCCN1CCCC1)c1ccc(Cl)cc1 [TCMDC-141622],64.1,–
Cc1nnsc1C(=O)Nc1cccc(-c2ccc(-c3nc4cc(F)ccc4[nH]3)s2)c1 [TCMDC-137089],59.58,–
O=c1cc(NCCCNCc2cccc(OC(F)(F)C(F)F)c2)[nH]c2ccccc12 [TCMDC-139419],-24.87,–
CN1CCCc2ccc(NC(=O)C=Cc3ccc(-c4ccc(F)cc4F)o3)cc2C1 [TCMDC-134124],39.53,–
COc1ccc2ncc(F)c(CCN3CC(O)C(CNCc4nc5c(cc4Cl)OCC(=O)N5)C3)c2n1 (stereo not drawn) [TCMDC-136079],–,2.766
COc1ccc2ncc(C#N)c(CCN3CCC(NCc4ccc5c(n4)NC(=O)CS5)CC3)c2n1 [TCMDC-135188],-9.823,–
CS(=O)(=O)Nc1cccc(-c2cnc3[nH]cc(-c4ccc(C(=O)O)cc4)c3c2)c1 [TCMDC-136215],-36.34,–
CC[C@H]1CN2CC[C@H]1C[C@H]2[C@H](O)c1cc(-c2ccc(OC(F)(F)F)cc2)nc2ccc(OC)cc12 [TCMDC-141214],67.8,–
O=C(NCCCN1CCCCC1)c1ccc(Nc2nccc(Nc3ccc(Oc4ccccc4)cc3)n2)cc1 [TCMDC-138609],-10.89,–
FC(F)(F)c1ccc2[nH]c(-c3cccc(-c4cccc(CNCC5CCCO5)c4)c3)nc2c1.O=C(O)C(F)(F)F (stereo not drawn) [TCMDC-133102],-56.01,–
COc1ccc(C2C(C(=O)Nc3ccc(C)cc3Br)c3ccccc3C(=O)N2C)cc1 (stereo not drawn) [TCMDC-123597],-11.57,–
CNC(=O)COc1ccc(Nc2nnc(-c3ccc(C)c(S(=O)(=O)NCC4CCCO4)c3)c3ccccc23)cc1 (stereo not drawn) [TCMDC-125616],3.105,–
COCCNCc1cccc(-c2ccccc2CN(C(=O)Nc2ccccc2)C2CCN(Cc3ccccc3)CC2)c1 [TCMDC-140579],41.2,–
CCc1cn(CCc2ccccc2)c2ccc(C(=O)N[C@@H](Cc3ccccc3)[C@H](O)CNC(C)(C)CCCC(C)C)cc12 [TCMDC-135282],76.37,–
O=C(Nc1cccc(Cl)c1Cl)Nc1ccnc2ccccc12 [TCMDC-139462],3.661,–
CN(CCON1C(N)=NC(N)=NC1(C)C)c1ccccc1 [TCMDC-131733],4.514,–
CN(c1ccc(NC(=O)CCOc2ccccc2)cc1)C1CCN(Cc2cccc(O)c2)CC1 [TCMDC-134988],49.59,–
CCc1sc(N2CCN(C)CC2)nc1C(=O)NCCc1ccc(Cl)c(Cl)c1 [TCMDC-134296],25.24,–

SMILES,% Inhibition [%],% Inhibition (% Inhibition) [%]
COc1cc(Cc2cnc(N)nc2N)cc(OC(C)C)c1OC [TCMDC-137645],-10.21,–
O=C(c1ccccc1)N1CCC(CN2CCOC(c3ccccc3)(c3ccccc3)C2)CC1 [TCMDC-136346],86.1,–
COc1ccc2nccc([C@@H](O)CN3CCC(NCc4nc5ccccc5[nH]4)CC3)c2c1 [TCMDC-140550],32.31,–
Cc1ccc(NC(=O)NC2CCN(CCCCCNC(=O)C3CC3c3ccc(Cl)c(Cl)c3)CC2)cc1 (stereo not drawn) [TCMDC-136247],-44.45,–
c1cc2nc(CCCCc3nc4ccc(C5=N[C@H]6CCCC[C@H]6N5)cc4[nH]3)[nH]c2cc1C1=N[C@H]2CCCC[C@H]2N1 [TCMDC-137233],16.03,–
CN1CCC(N2CCC(Oc3cccc(C(=O)NCCCC4CCCC4)c3)CC2)CC1 [TCMDC-124677],58.06,–
CC(C)Cn1c(Sc2ccc(C#N)c([N+](=O)[O-])c2)nnc1-c1cccc(Cl)c1 [TCMDC-135580],40.84,–
CCN(CCCNc1nc(=S)[nH]c2cc(OC)c(OC)cc12)c1ccccc1 [TCMDC-124446],83.33,–
O=C(NC1CCC(CN2CCC(c3c[nH]c4ccccc34)CC2)CC1)c1cc2ccccc2o1 (stereo not drawn) [TCMDC-139764],94.95,–
COc1cc(-c2nc3ccc(N4CCN(C)CC4)cc3[nH]2)cc(OC)c1OC [TCMDC-124585],-16.2,–
O=[N+]([O-])c1cccc(-c2ccc(C=NNc3cc(N4CCCC4)nc(N4CCCC4)n3)o2)c1 [TCMDC-124053],34.95,–
FC(F)(F)c1ccc2[nH]c(-c3ccc(-c4ccc(CNCc5cnn(-c6ccccc6)n5)cc4)cc3)nc2c1.O=C(O)C(F)(F)F [TCMDC-132970],-15.1,–
CCCN(CCC)C(=O)c1cc(-c2cccc(C)c2)nc2ccccc12 [TCMDC-124452],-15.82,–
COc1ccc(CN(C)Cc2cc(C(C)C)c(C)cc2O)cc1F [TCMDC-124597],-22.84,–
O=C(c1cc(-c2ccccc2O)on1)N1CCN(C(c2ccccc2)c2ccccc2)CC1 [TCMDC-125470],18.53,–
OC(CNC1CCCCCC1)c1ccc(Cl)c(Cl)c1 (stereo not drawn) [TCMDC-141990],-11.57,–
COc1ccc(-c2cccc(NC(=O)c3ccc(C#N)cc3)c2)cc1CN(C)CCN(C)C [TCMDC-133341],14.59,–
CCCCC(CC)NC(=O)[C@H]1CNCCN1C(=O)CCCc1ccccc1 (stereo partly drawn) [TCMDC-141269],-15.01,–
Cc1ccc(N2C(N)=NC(N)=NC2(C)C)cc1 [TCMDC-131578],18.97,–
Cc1nc(-c2cccc(Nc3nccc(NCC(O)c4ccc(C(F)(F)F)cc4)n3)c2)cs1 (stereo not drawn) [TCMDC-136591],22.87,–
Cc1nc2nc(N)nc(N)c2c(C)c1Cc1cccc(F)c1 [TCMDC-137652],-9.941,–
COc1ccc(NC(=O)Nc2ccc(-c3ccncc3)c(C(F)(F)F)c2)cc1N1CCN(C)CC1 [TCMDC-139213],-9.659,–
CCOc1cc(C)ccc1C1CCN(CCCCNC(=O)c2ccc(-c3ccc(C(F)(F)F)cn3)cc2)CC1 [TCMDC-138535],16.24,–
CCC(CC)N1CCN(CC(=O)Nc2ccc([N+](=O)[O-])cc2C(=O)Nc2cccc(OC)c2)CC1 [TCMDC-123679],-23.44,–

SMILES,% Inhibition [%],% Inhibition (% Inhibition) [%]
CCCCN1CCN(c2cc(NS(=O)(=O)c3ccc(C(=O)Nc4ccc(C(F)(F)F)cc4)cc3)ccc2OC)CC1 [TCMDC-141777],-10.1,–
O=C(Cc1ccc(Cl)cc1)NC1CCN(c2ccnc3cc(Cl)ccc23)C1 (stereo not drawn) [TCMDC-133399],-11.42,–
CC1CN(c2cnn(C/C=C/c3ccc(NC(=O)c4ccc(Cl)cc4)cc3)c(=O)c2Cl)CC(C)N1 (stereo not drawn) [TCMDC-132469],77.2,–
CCc1cc(NC2CCN(C)CC2)nc(Nc2cccc(OC)c2)n1 [TCMDC-134002],40.04,–
O=C(NCc1ccc(F)cc1)Nc1ccc(-c2cccc(-c3nc4ccc(F)cc4[nH]3)c2)cc1 [TCMDC-133304],-35.38,–
Cc1cc(C2CCCCN2C)ccc1-c1ccc(C(=O)N2CCc3cc4c(cc32)C2(CCN(C)CC2)CO4)cc1 (stereo not drawn) [TCMDC-139081],76.58,–
CCCCCCN1CCC(NCc2cccc([N+](=O)[O-])c2)CC1 [TCMDC-141205],32.34,–
Cc1cccc(-c2nc(Nc3ccncc3)c3ccc([N+](=O)[O-])cc3n2)n1 [TCMDC-134702],85.91,–
CCOc1c(Br)cc(Cl)cc1CNCCCNc1nc2ccccc2[nH]1 [TCMDC-140106],5.667,–
COC(=O)C1=C(C)NC2=C(C(=O)CC(c3ccc(OC)c(OC)c3)C2)C1c1cccc(O)c1 (stereo not drawn) [TCMDC-125609],17.77,–
CC(C)(CNC(=O)C1CCN(CCOc2ccc(F)c(F)c2)CC1)c1nc(-c2ccc(Cl)c(O)c2)c(-c2ccncc2)[nH]1 [TCMDC-141136],-40.38,–
CO/C(=C\C=C\c1cc2cc(Cl)c(Cl)cc2[nH]1)C(=O)NCCCN1CCN(c2cccc(CCCO)c2)CC1 [TCMDC-139412],14.82,–
COc1ccc(CNCCCCCCNCCc2ccc(Cl)cc2)cc1OC [TCMDC-131282],88.88,–
CN(C)CCOc1cc(NC(=O)Nc2ccc(-c3ccccc3)cc2Cl)ccc1I [TCMDC-139140],-41.53,–
FC(F)(F)c1ccc2[nH]c(-c3ccc(-c4cccc(CNCc5cnn(-c6ccccc6)n5)c4)s3)nc2c1.O=C(O)C(F)(F)F [TCMDC-132968],-47.17,–
Cc1[nH]c(C)c(-c2ccc(Br)cc2)c(=O)c1Cl [TCMDC-135043],62.53,–
Cn1cc(C2CCN(CCCCNC(=O)c3sc(-c4ccc(C(F)(F)F)cc4)nc3CO)CC2)c2ccccc21 [TCMDC-138778],-59.88,–
CCCN(CC1CC1)c1ncc(-c2cccc(CNCc3ccccc3O)c2)cn1 [TCMDC-133138],6.014,–
CS(=O)(=O)c1cccc2sc(N3CCN(C(=O)c4ccc([N+](=O)[O-])o4)CC3)nc12 [TCMDC-124930],105,–
COCC(C)n1c(SC(C)C(=O)Nc2cc([N+](=O)[O-])ccc2Cl)nc2ccccc2c1=O (stereo not drawn) [TCMDC-123709],-35.25,–
O=C(N/C=N/c1cc([N+](=O)[O-])c(-c2cccnc2)n1-c1ccc(O)cc1)c1ccccc1 [TCMDC-125227],-2.82,–
O=C(O)C(F)(F)F.c1cc(CNCCc2ccncc2)cc(-c2ccc(-c3nc4ccccc4[nH]3)s2)c1 [TCMDC-132842],-14.4,–
CCOC(=O)c1[nH]c(-c2ccc(Cl)cc2)nc1NC(=S)NCCCN1CCOCC1 [TCMDC-138877],37.64,–
Cc1c(NCCCNCc2cc(Cl)cc(Cl)c2Cl)[nH]c2ccccc2c1=O [TCMDC-139498],-59.03,–
